FLuc modulator: inhibits or activates purified firefly luciferase, miR-21 counter-screen. Potency, µM (top dose mostly 57.5 µM), for the others: at the highest dose activity change, negative = inhibition, actives largely listed as inhibitors. purified FLuc, Km substrates, luminescence inhibition. P08659. actives 6.9% (n = 360,000);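 further: plate controls were vehicle for no effect and reference inhibitor for full effect; nearly all actives have a fitted effect of over 55% in size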
Target sequence (P08659 whole entry, looked up): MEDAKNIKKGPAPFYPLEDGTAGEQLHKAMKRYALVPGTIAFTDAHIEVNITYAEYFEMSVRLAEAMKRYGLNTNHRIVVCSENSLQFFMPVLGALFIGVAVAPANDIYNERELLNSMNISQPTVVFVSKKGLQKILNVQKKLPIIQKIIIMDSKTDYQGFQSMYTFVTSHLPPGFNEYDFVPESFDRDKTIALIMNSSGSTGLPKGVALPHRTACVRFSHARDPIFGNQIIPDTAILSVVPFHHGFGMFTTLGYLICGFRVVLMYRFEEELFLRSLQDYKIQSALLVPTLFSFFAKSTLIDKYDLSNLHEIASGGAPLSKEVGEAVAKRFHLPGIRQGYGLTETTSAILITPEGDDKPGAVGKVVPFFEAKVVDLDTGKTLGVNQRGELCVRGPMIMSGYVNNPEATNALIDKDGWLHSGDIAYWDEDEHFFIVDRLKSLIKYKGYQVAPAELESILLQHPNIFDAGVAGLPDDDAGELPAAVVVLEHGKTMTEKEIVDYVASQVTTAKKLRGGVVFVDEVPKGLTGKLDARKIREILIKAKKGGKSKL
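Purified P. pyralis luciferase (10nM final) with 10uM D-luciferin and 10uM ATP (Km levels) in 50mM Tris acetate pH 7.5, 10mM Mg acetate, 0.01% Tween-20, 0.05% BSA; qHTS 6-point titration, ~60 µM downward; luminescence read.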
Luc counter: counter-screen: inhibitors of Kinase-Glo firefly luciferase | actives 0.28% (n = 200,000) | Q27757 | Kinase-Glo luciferase, ATP luminescence, 8 min | Potency, µM (titrated, usually from 38.3 µM), for the others: top-dose activity change, negative = inhibition, most hits filed as inhibitors; further: on the % scale 0 is the no-effect control and ±100 the full control effect; nearly all actives have a fitted effect of over 60% in size
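Substrate mix (final 50 mM imidazole pH 7.2, 50 mM KCl, 7 mM MgCl2, 10 uM ATP, 0.01% Tween 20, 0.05% BSA) plus pin-tool compound, then Kinase-Glo detection mix; 8 min ambient, luminescence read.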
SMN2 splice enh: SMN2 splice variant enhancement | HEK293 SMN2-luciferase splicing reporter, luminescence, 30-36 h | Potency, µM (top dose mostly 46.1 µM), without a hit: top-dose activity change, positive = activation, most hits filed as activators | actives 2.8% (n = 210,000) | AID 1458; further: % of control where 0% means no effect; nearly all actives have a fitted effect of over 55% in size
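qHTS luciferase splicing reporter: luminescence rises when SMN2 exon 7 is included in transfected HEK293 cells. Compound exposure lasted 30-36 h at 37C, with 4.5 mM final sodium butyrate as control, followed by a ONE-Glo read.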
ELG1 genotoxic: genotoxicity induction in ELG1-luciferase HEK293T cells; HEK293T ELG1-luciferase reporter, luminescence, 16 h; Potency, µM (top dose mostly 46 µM), inactives show top-dose activity change, positive = activation, usual class: activators; actives 1.3% (n = 330,000); AID 504466; further: % of control where 0% means no effect; nearly all actives have a fitted effect of over 60% in size
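16 hr compound incubation (37 °C, 5% CO2) of HEK293T cells carrying luciferase-tagged ELG1; luciferase then measured by ONE-Glo luminescence after 30 min at RT.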
Rab9 prom act: activates the Rab9 promoter; Potency, µM (highest dose often 9.22 µM), without a hit: at the top dose activation, negative = inhibition, usual class: activators; Huh7 Rab9 promoter-luciferase reporter, luminescence, 24 h; actives 2.8% (n = 320,000); further: % of control where 0% means no effect; nearly all actives have a fitted effect of over 60% in size
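Steps: seed 1500 Huh7 Rab9-luc cells per well, rest 2 h at 37 °C; add compound in DMSO; incubate 24 h; add luciferase reagent, 10 min ambient; read luminescence.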
NPC1 promoter act: activators of NPC1 promoter. Huh7 NPC1 promoter luciferase reporter, 24 h. Potency, µM (series often up to 9.22 µM), for the others: at the highest dose activation, usual class: activators. actives 2.4% (n = 320,000). AID 485313; further: % of control where 0% means no effect; nearly all actives have a fitted effect of over 60% in size
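Luciferase expression driven by the NPC1 promoter was measured in stably transfected Huh7 cells after a 24 h compound incubation, using a luciferase reagent and a luminescence read.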
Starred values were filed as active, the others as inactive; [ ] = remark or other dose. Only some compounds are listed: those with a hit (about 7.3% of all), similar ones and a draw of the others. The call rests on the fitted dose curve; in most records, active means well fitted curve in the direction sought with a large enough effect; inconclusive means small, poorly fitted or top-dose-only effect, or another doubt; inactive means no such curve, though single readings can be large; an effect the other way counts as inactive or inconclusive. Potency means the concentration at half of the fitted maximal effect.

How did COCCn1cnnc1SCC(=O)Nc1ccc(N2CCCCC2)cc1 do in these assays?
FLuc modulator: 19µM*; ELG1 genotoxic: 3%; Rab9 prom act: -1%; NPC1 promoter act: 0%

Results for COc1ccc(NC(=O)O/N=C2/CCCc3ccc(OC)cc32)cc1 ?
FLuc modulator: inconclusive; ELG1 genotoxic: 2%; Rab9 prom act: -28%; NPC1 promoter act: -4%

What do the screens show for `CCCn1nnc(NC(=O)c2ccc(OCC)c(Cl)c2)n1`?
FLuc modulator: 6%[2.3 µM]; Luc counter: 0%; SMN2 splice enh: 3%; ELG1 genotoxic: 10%; Rab9 prom act: 23%; NPC1 promoter act: 3%

How did CCN(CC)CCNC(=O)c1ccc2c(=O)n3nc(Nc4cccc(Cl)c4C)sc3nc2c1 do in these assays?
FLuc modulator: -2%

What do the screens show for `Cc1cccn2c(=O)cc(CSc3nnc(NC(=O)c4ccc(F)cc4)s3)nc12`?
FLuc modulator: 5%

How did O=C(c1cc(-c2cccc(O)c2)on1)N1CCOCC1 do in these assays?
FLuc modulator: 6.7µM*; Luc counter: -13%; SMN2 splice enh: inconclusive; ELG1 genotoxic: 2.9µM*; Rab9 prom act: inconclusive; NPC1 promoter act: inconclusive

Results for CCc1nc2ccc(C)cc2c(C(=O)Oc2cccc3cccnc23)c1C ?
FLuc modulator: 4%; Luc counter: 1%; SMN2 splice enh: -15%; ELG1 genotoxic: 0%; Rab9 prom act: 2%; NPC1 promoter act: 3%

What do the screens show for `Cc1c(C(=O)O)cccc1-c1ccc(/C=C2\SC(=O)NC2=O)o1`?
FLuc modulator: 5.4µM*; ELG1 genotoxic: -4%; Rab9 prom act: 19%; NPC1 promoter act: 15%

What do the screens show for `Cc1ccc(-c2cc3ncc4c(n3n2)-c2cc(F)ccc2OC4)cc1`?
FLuc modulator: -8%; SMN2 splice enh: 7%

How did Cc1ccc2nc(COc3ccccc3NC(=O)c3ccccc3F)cc(=O)n2c1 do in these assays?
FLuc modulator: 1%

What do the screens show for `Cc1ccc(OCCn2nnc3ccccc32)cc1C`?
FLuc modulator: 21µM*; ELG1 genotoxic: inconclusive; Rab9 prom act: 2.5µM*; NPC1 promoter act: 2.5µM*

What do the screens show for `Cc1ccc(-c2cc3ccccc3nc2N)cc1`?
FLuc modulator: 3µM*; ELG1 genotoxic: inconclusive; Rab9 prom act: inconclusive; NPC1 promoter act: 5µM*

How did O=[N+]([O-])c1cccc(/C=N\NC2=CS(=O)(=O)C=C2)c1 do in these assays?
Luc counter: -3%[7.66 µM]; SMN2 splice enh: 2%[9.22 µM]

How did COCCn1c(C)cc(/C=C2/SC(=O)N(C(C)C(=O)OC)C2=O)c1C (configuration not stated) do in these assays?
FLuc modulator: 2.4µM*; ELG1 genotoxic: 8.2µM*; Rab9 prom act: 1.6µM*; NPC1 promoter act: 1.4µM*

What do the screens show for `CSc1ccc(C(C(C(=O)c2cccs2)N2CCOCC2)N2CCOCC2)cc1` (configuration not stated)?
FLuc modulator: 27µM*; Luc counter: 3%; SMN2 splice enh: 14%; ELG1 genotoxic: -1%; Rab9 prom act: -1%; NPC1 promoter act: 2%

What do the screens show for `O=C(CCl)Nc1cccc(Oc2ccccc2)c1`?
FLuc modulator: 17µM*; Luc counter: 0%; SMN2 splice enh: -29%; ELG1 genotoxic: -1%; Rab9 prom act: -3%; NPC1 promoter act: -27%

How did CC(=O)Nc1ccc(NC(=O)C/C(C)=N/NC(=O)c2cccc3ccccc23)cc1 do in these assays?
FLuc modulator: 15µM*; ELG1 genotoxic: 1%; Rab9 prom act: -6%; NPC1 promoter act: -11%

Results for CCOC(=O)C1CCN(C(=O)C2CCN(S(=O)(=O)c3c(C)noc3/C=C/c3ccc(C)cc3)CC2)CC1 ?
FLuc modulator: 7%

How did Cn1c(Nc2ccccc2)nc2ccccc21 do in these assays?
FLuc modulator: inconclusive; ELG1 genotoxic: 6%; Rab9 prom act: 21%; NPC1 promoter act: 15%

What do the screens show for `CC(=O)Nc1ccc(S(=O)(=O)Nc2nc3ccccc3s2)cc1`?
FLuc modulator: 5%; Luc counter: -4%; SMN2 splice enh: 21%; ELG1 genotoxic: 0%; Rab9 prom act: 0%; NPC1 promoter act: -1%

Results for O=C(NCc1ccc2c(c1)OCO2)c1cccc(Cl)c1 ?
FLuc modulator: -2%; Luc counter: 0%; SMN2 splice enh: 6%; ELG1 genotoxic: 3%; Rab9 prom act: 20%; NPC1 promoter act: 4%

How did Cc1cc(C)cc(NC(=O)C2CCN(S(=O)(=O)c3c(C)noc3/C=C/c3ccco3)CC2)c1 do in these assays?
FLuc modulator: -2%; SMN2 splice enh: -5%

How did CN(C(=O)c1cccc(NC(=O)c2ccccc2)c1)C1CCCCC1 do in these assays?
FLuc modulator: 4%; ELG1 genotoxic: -5%; Rab9 prom act: 0%; NPC1 promoter act: -1%

Results for CCc1ccc2oc(-c3cccc(N)c3)nc2c1 ?
FLuc modulator: 0.24µM*; Luc counter: -23%; SMN2 splice enh: 6.3µM*; ELG1 genotoxic: inconclusive; Rab9 prom act: 1.6µM*; NPC1 promoter act: 0.56µM*

What do the screens show for `COc1ccccc1NC(=O)c1ccc(Br)o1`?
FLuc modulator: -14%; Luc counter: -3%; SMN2 splice enh: 27%; ELG1 genotoxic: inconclusive; Rab9 prom act: -5%; NPC1 promoter act: 1%

What do the screens show for `Cc1cccc(NCc2nc3ccccc3n2C)c1`?
FLuc modulator: 24µM*; Luc counter: -18%; SMN2 splice enh: inconclusive; ELG1 genotoxic: 12µM*; Rab9 prom act: 3.2µM*; NPC1 promoter act: inconclusive

What do the screens show for `CCCn1cc(SCC(=O)Nc2nnc(C)s2)c2ccccc21`?
FLuc modulator: 4%; Luc counter: 5%; SMN2 splice enh: 12%; ELG1 genotoxic: 8%; Rab9 prom act: -6%; NPC1 promoter act: -6%

How did O=C1Cc2ccccc2C(=O)N1OCc1ccc(Cl)cc1Cl do in these assays?
FLuc modulator: 24µM*; Luc counter: -8%; SMN2 splice enh: 12%; ELG1 genotoxic: 5%; Rab9 prom act: 3%; NPC1 promoter act: 4%

How did Clc1ccc(Oc2cnc3ccccc3n2)cc1 do in these assays?
FLuc modulator: inconclusive; Luc counter: -1%; SMN2 splice enh: 0%; ELG1 genotoxic: -6%; Rab9 prom act: 8%; NPC1 promoter act: 20%

How did CC(=O)Nc1ccc(NC(=O)Nc2cccc(Cl)c2)cc1 do in these assays?
FLuc modulator: inconclusive; ELG1 genotoxic: inconclusive; Rab9 prom act: 28%; NPC1 promoter act: 29%
